Compounds with a hit are over-represented: about 1.6% of the library has one in this group of screens.
KCNQ2 pot: enhances the rat KCNQ2 potassium channel; 310,000 compounds, 0.54% hits; CHO-K1 KCNQ2, FluxOR thallium flux fluorescence; hits give high values; B-score at 10 µM; O88943; AID 2239;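 active = fluorescence ratio B-score at least 3 SD of library B-scores, with initial fluorescence B-score within 3 of them, cut at about 5.3 in these data; same plate scores as AID 2156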;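 also: B-score of peak minus minimum over baseline fluorescence ratio after K+ and Tl+ stimulus; positive B-score means potentiation of KCNQ2 with more thallium influx and brighter signal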
KCNQ2 inh: inhibitors of rat KCNQ2 potassium channel; AID 2156; B-score at 10 µM; CHO-K1 KCNQ2, FluxOR thallium flux, 20 min; hits give low values; 310,000 compounds, 1.1% hits; O88943;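 active = fluorescence ratio B-score at most minus 3 library SDs, with starting brightness B-score within 2 library SDs, cut at about -5.5 in these data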
KCNQ2 block conf: rat KCNQ2 channel inhibition, confirmatory screen; activity change, negative = inhibition, % at 10 µM; shares compounds with KCNQ2 inh; 1,000 compounds, 57% hits; KCNQ2-expressing cells, thallium flux; hits give low values;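 also: 0% = vehicle wells and values are ratio percent relative to vehicle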
KCNQ1 spec: human KCNQ1 activity in KCNQ2 inhibitor specificity screen | shares compounds with KCNQ2 inh | KCNQ1-expressing cells, FluxOR thallium flux fluorescence; hits give low values | activity change, negative = inhibition, % at 10 µM | 1,000 compounds, 15% hits | AID 493026;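 active = activity change at least 3 SD of negative controls below their mean in both duplicate wells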;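 also: CHO cells stably transfected with KCNQ1 and depolarized by potassium stimulus; peak minus minimum fluorescence over baseline after thallium addition; 0% = vehicle negative control and -100% = blank without thallium stimulus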
CHO Tl ctr: activity in parental CHO cells lacking KCNQ2; 1,000 compounds, 14% hits; thallium flux counter-screen; hits give low values; shares compounds with KCNQ2 inh; AID 493029; activity change, % at 10 µM;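 also: 0% = vehicle negative controls with stimulus buffer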
KCNQ2 inh confirm: blocks rat KCNQ2 current in automated patch clamp. KCNQ2-expressing cells. 550 compounds, 49% hits. AID 588531. calls only at 10 µM. shares compounds with KCNQ2 inh
Numbers without * were called inactive; i = inactive; · = not tested or not shown; + = active, no number. Unless noted, no rule for the calls is given here.

SMILES	KCNQ2 pot	KCNQ2 inh	others
COc1cc(C(CN)CC(=O)O)ccc1O (stereo not drawn)	1.1	i
C=CCN=C(SCC(=O)c1ccc(Cl)cc1)c1c(O)n(C)c(=O)n(C)c1=O	0.36	i
O=P(Nc1ccccc1)(Nc1ccccc1)Oc1ccc(Cl)cc1	-9.7	-9.7*	KCNQ2 block conf=i;KCNQ1 spec=i;CHO Tl ctr=i
CC[n+]1c(/C=C/C=C/c2ccc(N(C)C)cc2)sc2ccccc21	-7.9	-7.9*
Clc1cccc(CNCCc2ccc3c(c2)OCO3)c1	·	i
COC(=O)[C@]12OC[C@]34C([C@@H](O)[C@@H]1O)[C@]1(C)CC(=O)C(O)=C(C)[C@@H]1C[C@H]3OC(=O)[C@H](O)[C@@H]24 (stereo partly drawn)	0.29	i
NC12CN3CN(CN(C3)C1)C2 (tested in a mixture with another compound)	0.32	i
CCC(=NCCCn1ccnc1)c1c(O)n(Cc2ccccc2)c(=O)[nH]c1=O	·	i
CCC(C#N)(CC)P(=S)(c1ccccc1)c1ccccc1	-8.6	-8.6*	KCNQ2 block conf=i;KCNQ1 spec=i;CHO Tl ctr=i
CN(C(=O)Oc1ccc(C(C)(C)C)cc1)c1ccccc1	·	i
C=C(C=O)CC1CC(O)[C@]2(C)OC3CC4OC5C[C@]6(C)O[C@]7(C)CCC8OC9C[C@]%10(C)OC%11C(C)=CC(=O)OC%11CC%10OC9C[C@@H](C)C8OC7CC6O[C@]5(C)CC5OC5C4OC3CC2O1 (stereo partly drawn)	-5.6	-5.6*
Clc1ccc(COC(Cn2ccnc2)c2ccc(Cl)cc2Cl)c(Cl)c1 (stereo not drawn)	-7.3	-7.3*	KCNQ2 block conf=-38%*;KCNQ1 spec=-42%*;CHO Tl ctr=-34%*;KCNQ2 inh confirm=i
CN(C)C(=S)SSC(=S)N(C)C	-10	-10*	KCNQ2 block conf=i;KCNQ1 spec=i;CHO Tl ctr=i
Cc1c2cnn(CC(=O)N3CCC4(CC3)OCCO4)c(=O)c2c(C)n1Cc1cccc(Cl)c1	0.68	i
CC(C(=O)O)N(C(=O)c1ccccc1)c1ccc(F)c(Cl)c1 (stereo not drawn)	0.31	i
CCN(CC)c1ccc(/C=C/[N+](=O)[O-])cc1	-8.8	-8.8*	KCNQ2 block conf=-75%*;KCNQ1 spec=-80%*;CHO Tl ctr=-76%*;KCNQ2 inh confirm=i
O=C(CNC(=O)c1ccccc1Cl)Nc1ccc(Br)cc1C(=O)c1ccccc1	0.06	i
CCC1(CC)C(=O)N(Cc2ccccc2)C(=O)N(Cc2ccccc2)C1=O	-8.2	-8.2*	KCNQ2 block conf=i;KCNQ1 spec=i;CHO Tl ctr=i
O=P(N[C@@H](c1ccccc1)[C@@H]1C[C@H]1CO)(c1ccccc1)c1ccccc1	0.07	i
Cc1ccc(CN(Cc2ccccc2)C(=S)NCC(=O)N2CCC3(CC2)OCCO3)o1	0.74	i
c1ccc(-c2[nH]c(-c3ccccc3)[n+](CC3CO3)c2-c2ccccc2)cc1 (stereo not drawn)	·	i
CCOc1ccc(-c2cc(C)[n+](CCO)c(-c3ccc(OCC)cc3)c2)cc1	0.49	i
c1ccc(-c2ccc(-c3n(-c4ccccn4)c4ccccc4[n+]3-c3ccccn3)cc2)cc1	-7.7	-7.7*
O=C(c1ccc(F)cc1)C(Cc1ccccc1)N1CCCCC1 (stereo not drawn)	0.07	i
O=C1OCc2cc(N=Nc3c(O)[nH]c(=O)[nH]c3=O)ccc21	0.47	i
SMILES	KCNQ2 pot	KCNQ2 inh	others
C1CCC2S[C@H]3CCCCC3NC2C1 (stereo partly drawn)	1.2	i
CCOC(=O)c1c(/N=C/C2C(=O)NC(=O)NC2=O)sc2c1CCC2	0.38	i
CCOC(=O)c1c(NC(NC(=O)CF)C(Cl)(Cl)Cl)sc2c1CCCC2 (stereo not drawn)	-8.4	-8.4*	KCNQ2 block conf=-29%*;KCNQ1 spec=i;CHO Tl ctr=i;KCNQ2 inh confirm=i
CCCCOP(=O)(CN1CCOCC1)OCCCC	1.2	i
COc1ccc(CNCCc2ccccc2F)c(OC)c1C	0.26	i
O=C(c1cc(C(=O)NCc2ccccc2)c(=O)n(Cc2ccccc2)c1)c1cc(Br)ccc1O	-8.2	-8.2*	KCNQ2 block conf=-34%*;KCNQ1 spec=-39%*;CHO Tl ctr=-32%*;KCNQ2 inh confirm=i
COc1cccc(NP(=O)(Oc2ccccc2)Oc2ccccc2)c1	·	i
Cc1ccc(-n2c(/C=C/c3ccc4c(c3)OCO4)nc3ccccc3c2=O)cc1	-5.7	-5.7*
CN[C@H]1C[C@H]2O[C@@](C)([C@H]1OC)n1c3ccccc3c3c4c(c5c6ccccc6n2c5c31)C(=O)NC4	9.3*	i
